PubChem BioAssay (NCI)
The panel holds about 83,000 compounds, 20% with a hit somewhere; the sample as a whole holds those more often.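 Single-dose data. Exposure time 48 hours. Values below 10 considered active.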 Activity calls are given as the source filed them.

Assays:
Assay in all cases: NCI-60 one-dose screen, 48 h (100 = growth as untreated, 0 = no growth, -100 = all killed)
Settings in all cases: 10 µM unless noted
HCT-15 colon = test system: HCT-15 colon
HT29 colon = test system: HT29 colon
SNB-75 CNS = test system: SNB-75 CNS
SNB-19 CNS = test system: SNB-19 CNS
U251 CNS = test system: U251 CNS
PC-3 prostate = test system: PC-3 prostate
SK-MEL-5 melanoma = test system: SK-MEL-5 melanoma
UACC-62 melanoma = test system: UACC-62 melanoma
LOX IMVI melanoma = test system: LOX IMVI melanoma
SK-MEL-28 melanoma = test system: SK-MEL-28 melanoma
SK-MEL-2 melanoma = test system: SK-MEL-2 melanoma
EKVX NSCLC = test system: EKVX NSCLC
SN12C renal = test system: SN12C renal
UO-31 renal = test system: UO-31 renal
TK-10 renal = test system: TK-10 renal
ACHN renal = test system: ACHN renal
CAKI-1 renal = test system: CAKI-1 renal
A498 renal = test system: A498 renal
CCRF-CEM leukemia = test system: CCRF-CEM leukemia
MOLT-4 leukemia = test system: MOLT-4 leukemia

Measured: growth

Cn1cc(-c2nnc(N)nc2-c2c[nH]c3ccc(F)cc23)c2cc(F)ccc21
inactive: HCT-15 colon 62% | HT29 colon 73.8% | SNB-75 CNS 100% | SNB-19 CNS 75.8% | U251 CNS 70.6% | PC-3 prostate 72.2% | SK-MEL-5 melanoma 96.8% | UACC-62 melanoma 73.8% | LOX IMVI melanoma 65.4% | SK-MEL-28 melanoma 94.4% | SK-MEL-2 melanoma 97.1% | EKVX NSCLC 89.1% | SN12C renal 81.3% | UO-31 renal 57.1% | TK-10 renal 121% | ACHN renal 47.7% | CAKI-1 renal 76.4% | A498 renal 86.3% | CCRF-CEM leukemia 39.4% | MOLT-4 leukemia 23.5%

Cn1cc(-c2nc(N)nnc2-c2c[nH]c3ccc(Br)cc23)c2cc(Br)ccc21
inactive: HCT-15 colon 29.8% | HT29 colon 14.1% | SNB-75 CNS 55.8% | SNB-19 CNS 43.1% | U251 CNS 27.9% | PC-3 prostate 20.2% | SK-MEL-5 melanoma 42.9% | UACC-62 melanoma 27.4% | LOX IMVI melanoma 44% | SK-MEL-28 melanoma 60.1% | SK-MEL-2 melanoma 26.8% | EKVX NSCLC 65.1% | SN12C renal 44.7% | UO-31 renal 54.1% | TK-10 renal 98% | ACHN renal 52% | CAKI-1 renal 40.3% | A498 renal 18.3% | CCRF-CEM leukemia 11.8% | MOLT-4 leukemia 17.7%

O=S(=O)(NCCCNc1nccc(-n2cnc3ccccc32)n1)c1ccc(C(F)(F)F)cc1
inactive: HCT-15 colon 81.8% | HT29 colon 96.3% | SNB-75 CNS 87.2% | SNB-19 CNS 94.2% | U251 CNS 90.8% | PC-3 prostate 66.7% | SK-MEL-5 melanoma 58.8% | UACC-62 melanoma 62% | LOX IMVI melanoma 85.6% | SK-MEL-28 melanoma 103% | SK-MEL-2 melanoma 97.8% | EKVX NSCLC 75.1% | SN12C renal 85.9% | UO-31 renal 60.7% | TK-10 renal 95.7% | ACHN renal 87.1% | CAKI-1 renal 60.5% | A498 renal 72.1% | CCRF-CEM leukemia 70.9% | MOLT-4 leukemia 67%

C#CCOC(=O)[C@@H]1CCCN1CC#C
inactive: HCT-15 colon 85.7% | HT29 colon 82.4% | SNB-75 CNS 77.8% | SNB-19 CNS 86.9% | U251 CNS 81.4% | PC-3 prostate 51.2% | SK-MEL-5 melanoma 90.2% | UACC-62 melanoma 92.8% | LOX IMVI melanoma 77.7% | SK-MEL-28 melanoma 107% | SK-MEL-2 melanoma 98.2% | EKVX NSCLC 86.3% | SN12C renal 92.6% | UO-31 renal 66.1% | TK-10 renal 96.2% | ACHN renal 85.7% | CAKI-1 renal 76.3% | A498 renal 93.5% | CCRF-CEM leukemia 81.9% | MOLT-4 leukemia 61.5%

Cc1cc(-c2ccc(Cl)cc2)n(Cc2nnc(SCC(=O)Nc3ccc(S(N)(=O)=O)cc3)n2C2CCCCC2)n1
inactive: HCT-15 colon 98.4% | HT29 colon 108% | SNB-75 CNS 118% | SNB-19 CNS 97.6% | U251 CNS 101% | PC-3 prostate 101% | SK-MEL-5 melanoma 100% | UACC-62 melanoma 99.2% | LOX IMVI melanoma 101% | SK-MEL-28 melanoma 106% | SK-MEL-2 melanoma 106% | EKVX NSCLC 103% | SN12C renal 105% | UO-31 renal 82.3% | TK-10 renal 106% | ACHN renal 104% | CAKI-1 renal 99.4% | A498 renal 111% | CCRF-CEM leukemia 114% | MOLT-4 leukemia 141%

COc1cc2c(cc1OC)C(Sc1ccc(C)cc1)c1c(nc(N)c(C#N)c1N)O2 (stereo not given)
inactive: SNB-75 CNS 29%
active: HCT-15 colon -74.3% | HT29 colon -21.2% | SNB-19 CNS -68.9% | U251 CNS -69.9% | PC-3 prostate -71.1% | SK-MEL-5 melanoma -94.6% | UACC-62 melanoma -45% | LOX IMVI melanoma -90.5% | SK-MEL-28 melanoma -80.3% | SK-MEL-2 melanoma -20% | EKVX NSCLC -84.3% | SN12C renal -64.3% | UO-31 renal -99.7% | TK-10 renal -63.6% | ACHN renal -95.8% | CAKI-1 renal -62.9% | A498 renal -54.7% | CCRF-CEM leukemia 2.14% | MOLT-4 leukemia -9.07%

COc1cc(-c2nc(-c3ccccc3)[nH]c2-c2ccnc(NCCCNS(=O)(=O)c3cccc(F)c3)n2)ccc1Cl
inactive: HCT-15 colon 25.7% | HT29 colon 23.1% | SNB-75 CNS 77.4% | SNB-19 CNS 66.3% | U251 CNS 44.5% | PC-3 prostate 25.2% | SK-MEL-5 melanoma 34.2% | UACC-62 melanoma 44.1% | LOX IMVI melanoma 35.5% | SK-MEL-28 melanoma 55% | SK-MEL-2 melanoma 43.5% | EKVX NSCLC 54.3% | SN12C renal 57.7% | UO-31 renal 35.9% | TK-10 renal 72.3% | ACHN renal 32.8% | CAKI-1 renal 42.9% | A498 renal 70.4% | CCRF-CEM leukemia 24.6% | MOLT-4 leukemia 19.6%

COc1cc2nc(Cl)nc(Nc3cccc(C4=Nc5c(N)nc(N)nc5NC(c5ccccc5)C4)c3)c2cc1OC (stereo not given)
inactive: HCT-15 colon 48.6% | HT29 colon 90.3% | SNB-75 CNS 75% | SNB-19 CNS 95.6% | U251 CNS 60.4% | PC-3 prostate 75.1% | SK-MEL-5 melanoma 73.6% | UACC-62 melanoma 91.3% | LOX IMVI melanoma 68% | SK-MEL-28 melanoma 105% | SK-MEL-2 melanoma 88.8% | EKVX NSCLC 96.7% | SN12C renal 93.4% | UO-31 renal 94.4% | TK-10 renal 110% | ACHN renal 91.8% | CAKI-1 renal 96.1% | A498 renal 88.9% | CCRF-CEM leukemia 34.8% | MOLT-4 leukemia 54.5%

CS(=O)(=O)Nc1cc(-c2ccc3ncc(C#N)c(NCc4ccccc4O)c3c2)cnc1Cl
active: HCT-15 colon 8.71% | PC-3 prostate 9.68% | SK-MEL-5 melanoma -90.3% | UACC-62 melanoma -25.3% | LOX IMVI melanoma -34.5% | SK-MEL-28 melanoma 5.12% | SK-MEL-2 melanoma -38.3% | EKVX NSCLC 4.89% | UO-31 renal 3.5% | TK-10 renal -6.17% | CAKI-1 renal -1.29% | A498 renal -41% | MOLT-4 leukemia -0.509%
inactive: HT29 colon 15.5% | SNB-75 CNS 32.3% | SNB-19 CNS 11.9% | U251 CNS 13.6% | SN12C renal 17.1% | ACHN renal 12.4% | CCRF-CEM leukemia 19.9%

O=C(CN1CCN(c2cc(=O)[nH]c3ccc(F)cc23)CC1)Nc1ccc(Cl)cc1
inactive: HCT-15 colon 79.3% | HT29 colon 100% | SNB-75 CNS 13% | SNB-19 CNS 21.3% | U251 CNS 42.6% | PC-3 prostate 78.6% | SK-MEL-5 melanoma 80.9% | UACC-62 melanoma 47.9% | LOX IMVI melanoma 75.2% | SK-MEL-28 melanoma 82.3% | SK-MEL-2 melanoma 66.2% | EKVX NSCLC 69.9% | SN12C renal 60.8% | UO-31 renal 75.2% | TK-10 renal 62.2% | ACHN renal 57% | CAKI-1 renal 72.6% | A498 renal 54.9% | CCRF-CEM leukemia 98.2% | MOLT-4 leukemia 92.4%

CCNC(=O)N1CCc2cc(OC)c(OCCc3ccc(OC)c(N)c3)cc2C1c1ccc(C)cc1C (stereo not given)
active: HT29 colon 3.09% | SK-MEL-5 melanoma -7.76% | LOX IMVI melanoma 6.47% | SK-MEL-2 melanoma 4.33% | A498 renal -5%
inactive: HCT-15 colon 10.4% | SNB-75 CNS 41.5% | SNB-19 CNS 30.1% | U251 CNS 17.8% | PC-3 prostate 29.1% | UACC-62 melanoma 24.2% | SK-MEL-28 melanoma 42.5% | EKVX NSCLC 44% | SN12C renal 22.6% | UO-31 renal 30.4% | TK-10 renal 56.1% | ACHN renal 27.6% | CAKI-1 renal 22.9% | CCRF-CEM leukemia 34.5% | MOLT-4 leukemia 29.3%

CN(C)C(=O)c1cc(-c2ccc3ncnc(NCc4ccccc4)c3c2)cnc1N
active: A498 renal -2.78%
inactive: HCT-15 colon 105% | HT29 colon 101% | SNB-75 CNS 33.4% | SNB-19 CNS 88.7% | U251 CNS 99% | PC-3 prostate 85.7% | SK-MEL-5 melanoma 93.9% | UACC-62 melanoma 89.3% | LOX IMVI melanoma 75% | SK-MEL-28 melanoma 91.4% | SK-MEL-2 melanoma 95.2% | EKVX NSCLC 47.9% | SN12C renal 56.7% | UO-31 renal 50.6% | TK-10 renal 21.9% | ACHN renal 69.2% | CAKI-1 renal 27.2% | CCRF-CEM leukemia 88% | MOLT-4 leukemia 96.8%

COc1ccc(N2C(=O)c3cc(Cl)ccc3NC2SCc2ccccc2)cc1 (stereo not given)
inactive: HCT-15 colon 82% | HT29 colon 84.1% | SNB-75 CNS 94.9% | SNB-19 CNS 95.7% | U251 CNS 99.4% | PC-3 prostate 84.8% | SK-MEL-5 melanoma 102% | UACC-62 melanoma 70.3% | LOX IMVI melanoma 94.8% | SK-MEL-28 melanoma 99.2% | SK-MEL-2 melanoma 98.9% | EKVX NSCLC 91.6% | SN12C renal 91.5% | UO-31 renal 63.8% | TK-10 renal 96.2% | ACHN renal 101% | CAKI-1 renal 81.8% | A498 renal 84.7% | CCRF-CEM leukemia 92.2% | MOLT-4 leukemia 84.5%

Cc1nn(-c2ccccc2)c2ncnc(N/N=C/c3ccccc3)c12
inactive: HCT-15 colon 85.4% | HT29 colon 89.1% | SNB-75 CNS 82.9% | SNB-19 CNS 84.4% | U251 CNS 85% | PC-3 prostate 85.2% | SK-MEL-5 melanoma 92.2% | UACC-62 melanoma 90.6% | LOX IMVI melanoma 105% | SK-MEL-28 melanoma 98.4% | SK-MEL-2 melanoma 104% | EKVX NSCLC 89.6% | SN12C renal 81% | UO-31 renal 75.3% | TK-10 renal 113% | ACHN renal 85.8% | CAKI-1 renal 102% | A498 renal 74.1% | CCRF-CEM leukemia 88.3% | MOLT-4 leukemia 87.1%
